target: Dihydroorotate dehydrogenase (quinone), mitochondrial (Plasmodium falciparum (isolate 3D7)) (UniProt Q08210); test: inhibition of P. falciparum DHODH – biochemical, C-terminal His tag, absorbance 600 nm, primary screen (AID 1175); conditions: PfDHODH enzyme, DCIP absorbance 600 nm; higher = more signal, called active from +8 up or from −8 down;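 also: recombinant parasite enzyme with a five histidine tag at its C terminus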
Also: test concentration not given here.

Sequence of Dihydroorotate dehydrogenase (quinone), mitochondrial (Plasmodium falciparum (isolate 3D7)) (Q08210 whole entry, looked up): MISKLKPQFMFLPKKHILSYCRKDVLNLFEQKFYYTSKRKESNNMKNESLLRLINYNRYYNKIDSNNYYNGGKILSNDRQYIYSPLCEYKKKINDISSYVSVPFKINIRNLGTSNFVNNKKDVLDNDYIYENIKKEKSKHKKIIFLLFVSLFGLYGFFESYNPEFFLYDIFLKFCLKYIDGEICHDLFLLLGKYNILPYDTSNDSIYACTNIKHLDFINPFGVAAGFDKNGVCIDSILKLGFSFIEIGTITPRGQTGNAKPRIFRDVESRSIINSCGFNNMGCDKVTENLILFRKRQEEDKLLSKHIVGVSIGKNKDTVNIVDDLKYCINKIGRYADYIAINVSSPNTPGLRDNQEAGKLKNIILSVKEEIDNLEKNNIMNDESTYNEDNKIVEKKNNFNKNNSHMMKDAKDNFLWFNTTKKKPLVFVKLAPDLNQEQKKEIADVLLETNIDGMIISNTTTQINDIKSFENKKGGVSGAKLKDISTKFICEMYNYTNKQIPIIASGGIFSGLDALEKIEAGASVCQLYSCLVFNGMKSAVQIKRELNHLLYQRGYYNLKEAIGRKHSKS

Composite z-score, inactive:
[N-]=[N+]=Nc1ccccc1[C@@H]1OC(c2ccc(OCCCO)cc2)=N[C@]1(Cc1ccccc1)C(=O)N1CCOCC1 0.291
Cc1nc2cc(Br)ccc2c(=O)o1 -0.442
CC1CC/C=C\[C@H]2OC34C=CCN(C(C)(C)C)C(=O)[C@H]3N(C(C)CO)C(=O)[C@@H]4C2C(=O)O1 (some centres not stated) -3.09
C=CCOC(=O)[C@@H]1[C@H]2C(=O)O[C@H](c3ccccc3)[C@H](c3ccccc3)N2[C@H](c2ccc(OCCOC(=O)[C@H]3C[C@H]4C(=O)N5CCC[C@H]5C(=O)N4[C@H]3c3ccc(O)cc3)cc2)[C@@]12C(=O)Nc1ccc(I)cc12 1.01
C=C(/C(=C/C[C@H](OC(C)=O)c1ccccc1OCCO)c1cnc2ccccc2c1)C(C)C -5.2
CCCCN1CC=CC23O[C@@H]4C=CCCOC(=O)C4[C@H]2C(=O)N(CCCCCCO)[C@@H]3C1=O (some centres not stated) -1.01
COc1ccc(C#Cc2ccc3c(c2)[C@]2(C(=O)N3)[C@H](C(=O)NC[C@H](O)c3ccccc3)[C@H]3C(=O)O[C@H](c4ccccc4)[C@H](c4ccccc4)N3[C@@H]2c2ccc(O)cc2)cc1 0.843
O=C(c1ccccc1)N1C(=O)[C@]2(COC(c3ccc(OCCCO)cc3)=N2)Cc2ccccc21 0.201

test system: not listed separately; test: inhibition of PAO1 biofilm formation – strain PAO1, LB-PBS medium, absorbance 600 nm, primary screen (AID 1176); conditions: P. aeruginosa PAO1 growth/biofilm, A600, 12 h; higher = more signal

z-score, inactive:
C=CCN1C(=O)[C@@]2(Cc3ccccc31)N=C(c1ccc(OCCCO)cc1)O[C@H]2c1ccccc1 0.122
CC(C)C(O)C1C=CC2C(=O)N(c3ccccc3)C(=O)C2N1Nc1ccc([N+](=O)[O-])cc1 (configuration not stated) 0.312
COC(=O)[C@H](Cc1ccccc1)N[C@@H](/C=C/C1CC1)[C@H](O)Cc1ccccc1 0.0117
O=C1O[C@H](c2ccccc2)[C@H](c2ccccc2)N2[C@H]1[C@@H](C(=O)N1CCCCCCC1)[C@]1(C(=O)Nc3ccc(C#CC4=CCCCC4)cc31)[C@H]2c1ccc(OCCO)cc1 2.25
CCOC(=O)C[C@H]1[C@H](OC(=O)c2ccc(C(=O)c3ccccc3)cc2)[C@@H](NC(=O)c2ccccc2)c2cc(OCCCO)ccc2N1C(=O)Cc1ccc(OC)cc1 0.62
COc1ccc([Si](C)(C)[C@H]2[C@H](CCO)O[C@@]3(C(=O)N(Cc4ccc(N(C=O)c5ccccc5)cc4)c4ccccc43)[C@@H]2C)cc1 2.06
CC(C)c1ccc(NN2C(C(O)c3ccc(B(O)O)cc3)C=CC3C(=O)N(c4ccccc4)C(=O)C32)cc1 (configuration not stated) 1.12
COc1ccc(CCNC(=O)[C@@]2(Sc3ccc(C)cc3)CC(=O)N(C3Cc4ccccc4C3)[C@@H]2c2ccc(CO)cc2I)cc1 -0.171
COCCOC(=O)N1C(=O)[C@@]2(c3ccccc31)[C@H](c1ccc(O)cc1)N1[C@H](c3ccccc3)[C@H](c3ccccc3)OC(=O)[C@H]1[C@@H]2C(=O)Nc1nc2ccccc2s1 0.995
C=C(C(=O)CC[C@@H](OC(=O)c1cccnc1)c1ccccc1OCCO)C(C)C 0.613
NCCCCCNC(=O)[C@@H]1C[C@@H]2C(=O)N[C@@H](Cc3ccccc3)C(=O)N2[C@@H]1c1ccc(O)cc1 1.07
CCCCCCc1nc(-c2ccc(OC)nc2)cc2c1[Si](C(C)C)(C(C)C)O[C@H]2c1ccccc1 0.256
C[N+](C)(C)CCCCNC(=O)[C@@H]1C[C@@H]2C(=O)N[C@@H](Cc3ccccc3)C(=O)N2[C@@H]1c1cccc(OCCO)c1 -0.226
COc1cc2c(cc1O)C(c1cccs1)N(C)CC2 (configuration not stated) 0.282
C[C@@]1([C@@H](NC(=O)c2ccc(-c3ccccc3)cc2)c2ccc(Cl)cc2)C[C@H]1C1CCCCC1 -0.195
Cc1ccc(S[C@]2(C(=O)O)CC(=O)N(C(C)C)[C@@H]2c2ccc(CO)cc2I)cc1 0.953
CN1C(=O)C2C=CC(C(O)C3CC=CCC3)N(N(c3ccccc3)c3ccccc3)C2C1=O (configuration not stated) 0.599
O=C1NC(=O)C2C1C=CC(C(O)c1cccs1)N2Nc1ccc(Cl)cc1Cl (configuration not stated) 1.08
C=CCC(OC(C)=O)[C@@H]1[C@@H](N(Cc2ccc(-c3ccccc3)cc2)C(=O)Cc2ccc(OC)cc2)c2cc(OCCCO)ccc2N1C(=O)Cc1ccc2ccccc2c1 (some centres not stated) 0.562

Source: PubChem BioAssay
